In PubChem BioAssay AID651814 (National Center for Advancing Translational Sciences (NCATS), 2012):
The campaign covered roughly 2,100 compounds. About 590 (28%) were called active. Roughly 42% stayed inconclusive and do not appear here. This is one part of the list. Values without a mark were called inactive. Calls follow the shape of the dose curve; as a rule, active = well fitted inhibition curve with a large enough effect; inconclusive = small, poorly fitted or top-dose-only effect; inactive = flat fitted curve, though single readings scatter.
Also: nearly all actives have a fitted effect of over 70% in size.
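For max response in this document: % of control where 0% means no effect; active compounds raise eYFP fluorescence by blocking Vif-driven A3F loss.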
Potency is read from the fitted curve at half-maximal effect.

Each compound was assayed against DNA dC->dU-editing enzyme APOBEC-3F (Homo sapiens) (UniProt Q8IUX4) (assay: qHTS for inhibitors of Vif-A3F interactions: Cherry picks). Details: HeLa A3F-eYFP + Vif (tagged APOBEC3F with the HIV-1 protein that degrades it), eYFP fluorescence, 24 h.
Chain of DNA dC->dU-editing enzyme APOBEC-3F (Homo sapiens) (Q8IUX4 whole entry, looked up): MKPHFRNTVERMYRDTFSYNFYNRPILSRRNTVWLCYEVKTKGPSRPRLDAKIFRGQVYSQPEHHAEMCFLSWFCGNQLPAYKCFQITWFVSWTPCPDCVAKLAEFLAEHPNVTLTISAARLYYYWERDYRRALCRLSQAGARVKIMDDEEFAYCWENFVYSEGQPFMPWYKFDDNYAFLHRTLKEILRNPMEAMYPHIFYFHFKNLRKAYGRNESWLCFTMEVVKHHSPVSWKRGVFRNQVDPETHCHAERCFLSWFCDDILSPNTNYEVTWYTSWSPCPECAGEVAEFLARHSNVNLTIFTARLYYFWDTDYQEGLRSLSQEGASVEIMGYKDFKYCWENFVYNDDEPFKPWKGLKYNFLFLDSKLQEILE
Outline: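 HeLa cells stably expressing A3F-eYFP plus Vif, cultured overnight, then exposed to compounds at several concentrations for 24 h at 37 deg C. Reduced Vif-driven degradation read as rising eYFP fluorescence (488 nm ex/500-530 nm em) by laser-scanning cytometry; MG132 as positive control.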
`CCCCn1c(N)c(N(CCC(C)C)C(=O)c2ccc([N+](=O)[O-])o2)c(=O)[nH]c1=O` was tested, and the max response was 0.229%.
`CN(Cc1cnn(Cc2ccccc2)c1)C(=O)c1cccc(S(=O)(=O)N2CCOCC2)c1` was tested, and the max response was -22%.
In the case of `Cc1ccc2c(c1)sc(-c1ccc(N(C)C)cc1)[n+]2C`, the Potency is reported as 18.4 µM (active).
`CN1C(=O)C(O)(C2COC(C)(C)CC2=O)c2cc(Br)ccc21` (stereo not given) showed a max response of -0.16%.
Compound `O=C(CC1CC2CCC1C2)Nc1nc(-c2ccccn2)cs1` (stereo not given) has a max response of 0.305%.
With `CCN(C)c1ccc(/C=C/c2ccnc3ccccc23)cc1` the Potency was 13 µM (active).
With `CN1CCc2c(sc(NC(=O)CSc3ccc(F)cc3)c2-c2nc3ccccc3s2)C1` the Potency was 7.31 µM (active).
`O=C(C[n+]1cccc2cc(Cl)ccc21)c1ccc2ccccc2c1` was tested, and the Potency was 18.4 µM (active).
`CCC(=O)Nc1nc2ccc(NC(=O)c3cc(OC)c(OC)c(OC)c3)cc2s1` gave a max response of -4.22%.
With `O=C1OC(/C(=C\Nc2cc(Cl)ccc2O)[N+](=O)[O-])c2ccccc21` (stereo not given) the max response was -13.5%.
For `c1ccc(N=NC2=NN(c3ccccc3)CS2)cc1`, the max response was 0.337%.
In the case of `O=C(NC1CCCCC1)c1cccc2c1C(=O)c1ccc(N3CCC(Cc4ccccc4)CC3)cc1S2(=O)=O`, the Potency is reported as 12.5 µM (active).
`Fc1cccc(Cc2c(-c3ccco3)nc3ccc(Br)cn23)c1` showed a max response of -28.7%.
For `CN(C)c1ccc(/C=C/c2nccc3ccccc23)cc1`, the Potency was 18.4 µM (active).
`Cc1cc(C)cc(NC(=O)/C=C/c2ccc([N+](=O)[O-])s2)c1` was tested, and the Potency was 10.3 µM (active).
With `CCOC(=O)c1cc2n(c1/N=C/N(C)C)-c1ccccc1C2=O` the Potency was 18.4 µM (active).
`Cc1cccc2[nH]cc(/C=C3/C=Nc4ccccc43)c12` was tested, and the Potency was 23.1 µM (active).
`COc1cc(OC)cc(C(=O)Nc2ccc(N3CCN(C(=O)c4cccs4)CC3)cc2)c1` showed a max response of -11.5%.
`CCOC(=O)N1CCC(Nc2nc3ccccc3n3nnnc23)CC1` was tested, and the max response was -9.96%.
With `CN(C)c1ccc(/C=C/c2nc3ccccc3c(=O)[nH]2)cc1` the max response was -19.3%.
`CN(C)CCCNc1cc(N2CCN(C3CCCCC3)CC2)c2noc3c2c1C(=O)c1ccccc1-3` was tested, and the Potency was 9.2 µM (active).
`CCCCOc1ccc(-c2nnn(CC(=O)NCc3ccco3)n2)cc1` gave a max response of -20.9%.
With `CCOC(=O)c1c(Nc2ccc(Cl)cc2)sc(/C=C2\C=Nc3ccccc32)c1O` the Potency was 14.6 µM (active).
For `FC(F)(F)c1ccccc1NC(=S)NN=C1CCCCCC1`, the max response was 0.807%.
With `CN(C)c1ccc(/C=C/c2ccnc3c(Cl)ccc(Cl)c23)cc1` the Potency was 6.51 µM (active).
Compound `O=C(c1ccccc1)C1C(=O)c2ccccc2C1=O` has a max response of 2.89%.
`COc1cc(/C=C2\COC/C(=C\c3ccc(O)c(OC)c3)C2=O)ccc1O` was tested, and the Potency was 14 µM (active).
In the case of `COc1ccc(S(=O)(=O)Nc2cc(Sc3ncn[nH]3)c(O)c3ccccc23)cc1`, the max response is reported as -14.9%.
With `O=C1[C@@H]2[C@@H](CN3CN(c4ccccc4)N=C(c4ccccc4)[C@@]23c2ccccc2)C(=O)N1c1ccccc1` the max response was -0.723%.
In the case of `O=C(NCc1ccccc1)c1cccc2c1C(=O)c1ccc(/C=C/c3ccccc3)cc1S2(=O)=O`, the Potency is reported as 16.4 µM (active).
With `CN(C)S(=O)(=O)c1ccc2c(c1)/C(=C/c1cc3c([nH]1)CCCC3)C(=O)N2` the Potency was 2.23 µM (active).
With `O=C1CC(c2ccccc2)Cc2[nH]c(=O)c(-c3nc(-c4cccc(Cl)c4)cs3)cc21` (stereo not given) the Potency was 4.11 µM (active).
With `N#CC(C(=O)NCc1ccccc1)c1nc2ccccc2nc1N1CCCC1` (stereo not given) the max response was -25.3%.
Work on `CC(C)(C)c1ccc(Cn2c(=O)cnc3ccccc32)cc1` yielded a max response of -25.6%.
`CC1C/C(=C/c2cccs2)C(=O)/C(=C/c2cccs2)C1` (stereo not given) gave a max response of -0.33%.
For `COc1ccc(/C=C2/CSC/C(=C/c3ccc(OC)c(OC)c3)C2=O)cc1OC`, the Potency was 5.59 µM (active).
`O=C1/C(=C/c2c[nH]c3ccccc23)CCC/C1=C\c1c[nH]c2ccccc12` was tested, and the Potency was 16.4 µM (active).
In the case of `Cc1cc(C)c2nccc(/C=C/c3ccc(N(C)C)cc3)c2c1`, the Potency is reported as 10.3 µM (active).
`COc1ccccc1N1CCN(C(=O)c2ccc3ncsc3c2)CC1` showed a max response of -21%.
In the case of `CN(C)c1ccc(/C=C/c2ccnc3ccc(I)cc23)cc1`, the Potency is reported as 8.2 µM (active).
`CCN(CC)C(=O)Cn1c(=O)n(-c2ccccc2)c(=O)c2c3c(sc21)CCC3` was tested, and the max response was 1.37%.
For `O=C1COc2ccc(C(=O)CSc3nc4ccccc4c(=O)n3-c3ccc(Cl)c(Cl)c3)cc2N1`, the Potency was 18.4 µM (active).
`CO/N=C/c1ccc(OC)c(Oc2nc(OC)cc(OC)n2)c1` was tested, and the max response was -21.4%.
`COc1cccc(Nc2nc(Nc3ccc(Cl)c(C(=O)O)c3)nc(C)c2[N+](=O)[O-])c1` gave a max response of -16.3%.
`O=C(Nc1ccc(Cl)cn1)c1cccc(S(=O)(=O)N2CCCCCC2)c1` showed a max response of -1%.
Compound `O=C(NC(=S)N1CCc2ccccc21)c1ccco1` has a max response of -0.232%.
With `Cc1sc(-c2cc3c([nH]c2=O)CC(c2ccccc2)CC3=O)nc1-c1ccc(Cl)cc1` (stereo not given) the Potency was 1.84 µM (active).
In the case of `CCc1cccc2c(C(O)c3c[nH]c4ccccc34)c[nH]c12` (stereo not given), the Potency is reported as 18.4 µM (active).
With `CCN(CC)c1ccc2cc(-c3nc(-c4ccc(Cl)cc4Cl)cs3)c(=O)oc2c1` the max response was -3.92%.
For `CCCCOc1ccc(-c2cc(C(F)(F)F)c(C#N)c(SCC(=O)O)n2)cc1`, the Potency was 18.4 µM (active).
In the case of `Cc1cccc2cc3c(N)c(C(=O)N4CCCc5ccccc54)sc3nc12`, the Potency is reported as 9.2 µM (active).
For `COc1ccccc1CCC(=O)Nc1ccc2c(c1)c(=O)n(C)n2Cc1ccc(F)cc1`, the max response was -22.3%.
`CSCC[C@H](NC(=O)[C@H](Cc1ccccc1)n1c(=O)[nH]c2ccccc2c1=O)C(=O)N1CCC[C@@H]1C(=O)O` was tested, and the max response was 1.14%.
With `COc1cc(-c2nc3ccc(C)cn3c2NCc2ccccc2)ccc1SC1CCCCC1` the max response was -8.35%.
`Cc1cccc(NC(=O)/C=C/c2ccc([N+](=O)[O-])s2)c1` was tested, and the Potency was 3.26 µM (active).
With `CCn1c(O)c(/C=N/N=C/c2ccc(OC)cc2)c2cc(C3=NNC(=O)CC3)ccc21` the Potency was 6.51 µM (active).
For `CC[n+]1c(/C=C/Nc2ccccc2)oc2ccc(OC)cc21`, the Potency was 20.6 µM (active).
Work on `C(=C\c1ccco1)/C1=NN(c2ccccc2)C(c2ccco2)C1` (stereo not given) yielded a max response of -27.8%.
`COc1ccc(OC)c(Nc2nc(-c3ccncc3)nc3ccccc23)c1` gave a max response of -10.6%.
Compound `CNC(=O)C(Sc1nc(C)nc2c1oc1ccccc12)C(C)=O` (stereo not given) has a max response of -18.1%.
With `CCc1ccc2nc(SCC(=O)N3CC(=O)Nc4ccccc43)c(C#N)cc2c1` the Potency was 15.8 µM (active).
In the case of `CSc1cccc(NC(=O)c2cc3c(COC(C)=O)cnc(C)c3oc2=O)c1`, the max response is reported as -5.04%.
With `CC(=O)Nc1ccc(S(=O)(=O)Nc2nc3ccccc3nc2Nc2ccc3ccccc3c2)cc1` the max response was 0.168%.
For `COc1ccc(C(=O)C[n+]2cccc3cc(Cl)ccc32)cc1`, the Potency was 18.4 µM (active).
`N#Cc1cccn1-c1nccc(-c2cccs2)n1` was tested, and the Potency was 12.5 µM (active).
For `CN(C)c1ccc(/C=C2\SC(=S)N(Nc3ncc(C(F)(F)F)cc3Cl)C2=O)cc1`, the Potency was 5.8 µM (active).
In the case of `COc1ccc(-c2cnc3c(NC=O)cc(-c4ccoc4)cn23)cc1OC`, the Potency is reported as 11.2 µM (active).
`CCN1/C(=C/c2cc[n+](C)cc2)C=Cc2cc(C)ccc21` was tested, and the Potency was 11.6 µM (active).
`CSc1nsc(/C=C/Nc2ccc(C)cc2)c1C#N` was tested, and the Potency was 15.8 µM (active).
In the case of `COc1ccc(-c2csc(NC(=S)NC(=O)/C=C/c3ccco3)n2)cc1Br`, the Potency is reported as 7.04 µM (active).
`NC(=O)c1cccc(-c2ccnc3c2CC(C(=O)NCc2ccco2)O3)c1` (stereo not given) was tested, and the max response was -22.9%.
Compound `Cc1cc(C)nc(NC(=S)Nc2cccc(Cl)c2Cl)c1` has a max response of -10.1%.
For `Nc1c(C(=O)c2ccccc2)sc2snc(SCC(=O)c3ccccc3)c12`, the Potency was 17.7 µM (active).
For `CCOC(=O)Cn1c(=O)c(-c2cc(Br)ccc2N)nc2ccccc21`, the Potency was 8.2 µM (active).
Work on `Clc1ccccc1C1CC(c2ccccc2)=Nc2ccccc2N1` (stereo not given) yielded a max response of -7.9%.
With `O=C1c2cccc3c(N4CCCCC4)ccc(c23)C(=O)N1CCO` the Potency was 15.8 µM (active).
With `CC(=O)c1cc(NC(=O)c2ccc(C)cc2)c(=O)oc1/C=C/N(C)C` the Potency was 20.6 µM (active).
For `O=C(N/N=C\C=C\c1ccc([N+](=O)[O-])o1)c1cccs1`, the Potency was 12.5 µM (active).
Work on `O=C(O)c1ccc(N/N=C/C(Br)=C/c2ccccc2)cc1` yielded a max response of -18.2%.
`CCSC1=N/C(=C\C=C2/Oc3ccccc3N2CC)C(=O)S1` was tested, and the Potency was 20.6 µM (active).
`Cn1c2ccccc2c2ccc3c(c21)C(=O)C=CC3=O` showed a max response of 5.63%.
With `CCOc1ccc(Cn2c3ccc(OC)cc3c3nc4ccccc4nc32)cc1` the Potency was 8.2 µM (active).
For `C/C(CCC(C)C)=N\NC(=S)NCc1ccccc1`, the max response was -4.2%.
With `CCC(C)n1c(NC(=O)c2ccccc2)c(C#N)c2nc3ccccc3nc21` (stereo not given) the Potency was 16.4 µM (active).
For `Cc1ccc(-c2cn3nc(-c4ccccc4)c(-c4ccccc4)nc3n2)cc1`, the Potency was 18.4 µM (active).
In the case of `O=C(O)c1ccc(-c2ccc(/C=N/Nc3ccc([N+](=O)[O-])cc3)o2)cc1`, the Potency is reported as 15.8 µM (active).
Work on `Cc1ccc(NC(=O)c2ccc(NCCCN3CCC(C)CC3)c([N+](=O)[O-])c2)cc1F` yielded a max response of -24%.
Work on `CCCCCCn1c(=O)[nH]c2nc3cc(N)ccc3nc2c1=O` yielded a max response of -0.0141%.
With `CCNc1ccc(Br)cc(C(=O)/C=C/c2ccc3c(c2)OCO3)c1=O` the Potency was 18.4 µM (active).
For `C/C(=N\NC(N)=S)C12CC3CC(CC(C3)C1)C2`, the max response was 3.49%.
